VP16 counter: inhibits Gal4-VP16 luciferase reporter, ROR gamma counter-screen. Drosophila S2 Gal4-VP16 UAS-luciferase, luminescence, 20 h. Potency, µM (doses to about 53.6 µM), without a hit: at the highest dose activity, negative = inhibition, usual class: inhibitors. 3.5% of 310,000 active. AID 2546;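 note: Gal4-VP16 expression switched on by copper sulfate through the metallothionein promoter; potency is the fitted concentration of half-maximal effect; nearly all actives have a fitted effect of over 50% in size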
RORgamma inh: ROR gamma (mouse) transcription inhibition. Drosophila S2 Gal4-RORgamma UAS-luciferase reporter, 20 h. 5.4% of 310,000 active. Potency, µM (doses to about 53.6 µM), for inactives: at the highest dose activity change, negative = inhibition, hits mostly inhibitors. P51450. AID 2551; note: potency is the fitted concentration of half-maximal effect; nearly all actives have a fitted effect of over 60% in size
Target sequence (P51450 whole entry, looked up, the tested form may be a part): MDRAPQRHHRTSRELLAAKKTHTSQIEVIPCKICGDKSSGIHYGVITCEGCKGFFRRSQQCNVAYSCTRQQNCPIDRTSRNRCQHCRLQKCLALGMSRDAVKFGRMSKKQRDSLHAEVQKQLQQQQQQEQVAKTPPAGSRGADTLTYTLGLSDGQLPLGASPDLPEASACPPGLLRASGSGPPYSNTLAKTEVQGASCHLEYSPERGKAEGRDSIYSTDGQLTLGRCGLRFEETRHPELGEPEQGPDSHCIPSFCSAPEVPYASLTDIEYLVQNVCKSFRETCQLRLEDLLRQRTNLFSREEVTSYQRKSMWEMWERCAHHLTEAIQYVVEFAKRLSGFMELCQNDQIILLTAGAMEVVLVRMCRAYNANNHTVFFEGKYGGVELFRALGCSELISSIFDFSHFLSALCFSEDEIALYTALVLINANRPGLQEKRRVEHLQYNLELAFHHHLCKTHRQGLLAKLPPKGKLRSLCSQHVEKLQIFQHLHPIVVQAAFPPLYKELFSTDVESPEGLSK
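Drosophila Schneider cells stably carrying a metallothionein-driven Gal4 DBD–ROR gamma fusion and a UAS-Photinus luciferase reporter were exposed to compound for 1 hr, then induced with copper sulfate (700 uM final) for 20 hr at ambient temperature before luminescence reading.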
TDP1 cell noCPT: qHTS for Inhibitors of human tyrosyl-DNA phosphodiesterase 1 (TDP1): qHTS in cells in absence of CPT | DT40 Tdp1-/- hTDP1 cells, no CPT, ATP luminescence, 48 h | 15% of 420,000 active | Potency, µM (titrated, usually from 46.2 µM), without a hit: at the top dose activity change, negative = growth inhibition, hits mostly inhibitors; note: potency is the fitted concentration of half-maximal effect; nearly all actives have a fitted effect of over 55% in size
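Growth of hTDP1-complemented DT40 Tdp1-knockout cells is measured by ATP luminescence after at least 48 hr compound exposure at 37 °C, with DMSO substituting for the 20 nM CPT used in the parallel screen.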
LDHA inh: LDHA (human) enzyme inhibition; AID 1347041; purified LDHA, NADH/diaphorase-resazurin fluorescence; active compounds read low; P00338; activity change, % (values are at about 110 or 230 µM); 0.15% of 480,000 active; in the data active = activity change below about -30%; inconclusive = mostly about -25% to -30%;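 note: plate controls were DMSO wells for no effect and wells without enzyme for full effect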
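Human LDH5 at 2 nM final in Tris HCl pH 7.4 with 0.06 mM NADH and 0.2 mM pyruvate, reacted 5 minutes at room temperature. Remaining NADH coupled via diaphorase/resazurin; resorufin fluorescence read at 0 and 20 minutes, normalized to enzyme-free and DMSO wells.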
TDP1 cell CPT: DT40-hTDP1 cell growth loss with CPT. chicken DT40 Tdp1-/-;hTDP1 cells + 20 nM CPT, ATP luminescence, 48 h. Potency, µM (series often up to 46.2 µM), for inactives: at the top dose activity change, negative = growth inhibition, most hits filed as inhibitors. 12% of 420,000 active. AID 686979; note: potency is the fitted concentration of half-maximal effect; nearly all actives have a fitted effect of over 55% in size
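Chicken DT40 Tdp1-/- cells stably complemented with human TDP1 were seeded at 400 cells/well in medium containing 20 nM camptothecin, exposed to pin-transferred compounds, and grown at 37 °C for at least 48 hr. Viability was read as ATP luminescence.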
IL-1B inflam inh: inflammasome signaling inhibition, IL-1 beta readout; THP-1 LPS/ATP IL-1B secretion, AlphaLISA, 16 h; active compounds read low; activity change, % at 57.5 µM; 4.7% of 360,000 active; AID 743279; in the data active = activity change below about -50%; inconclusive = mostly about -30% to -49%
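Secreted IL-1B measured by AlphaLISA bead assay after 16 h compound exposure of THP-1 cells; compounds (final up to 57.5 uM) added 1 h before LPS (250 ng/mL) and ATP (1.25 mM) stimulation; lower signal means less secretion.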
Starred values were filed as active, the others as inactive; ? = inconclusive; · = not tested or not shown; [ ] = dose if it differs, or a comment. Hits are enriched below; roughly 18% of the tested compounds scored in any of these assays. Unless noted, calls come from the whole dose curve; as a rule, active = well fitted curve in the direction sought with a large enough effect; inconclusive = small, poorly fitted or top-dose-only effect, or another doubt; inactive = no such curve, though single readings can be large; an effect the other way counts as inactive or inconclusive. Unless noted, % is set by controls: 0 for no effect and ±100 for the full control effect.

SMILES | VP16 counter | RORgamma inh | TDP1 cell noCPT | LDHA inh | TDP1 cell CPT | IL-1B inflam inh
C=C(COC(C)=O)CC1CC(O)[C@]2(C)OC3CC4OC5C[C@]6(C)O[C@]7(C)CCC8OC9C[C@]%10(C)OC%11C(C)=CC(=O)OC%11CC%10OC9C[C@@H](C)C8OC7CC6O[C@]5(C)C/C=C\C4OC3CC2O1 (stereo partly specified) | -13% | 12% | ? | -2 | 23µM* | -13
COc1ccc(CN2CCN(C(=O)COc3ccc4ccccc4c3)CC2)cc1OC | · | · | · | 5 | · | ·
Cc1[nH]nc2ccc(-c3cncc(OC[C@@H](N)Cc4c[nH]c5ccccc45)c3)cc12 | · | · | 0.58µM* | -7 | 0.58µM* | -104*
NC(=S)c1cn(C2OC(CO)C(O)C2O)c2ncnc(N)c12 (stereo unspecified) | 2.5µM* | 7.1µM* | 0.16µM* | -3 | 0.13µM* | -100*
O=C1CN=C(c2cccs2)c2c(sc3c2CCCC3)N1 | -5% | -23% | ? | 6 | 16µM* | 29
CC(Cc1ccc(C(C)(C)C)cc1)CN1CC(C)OC(C)C1 (stereo unspecified) | -17% | -7% | · | · | · | ·
CCCCn1c(O)c(C(C)=NCCc2ccccc2)c(=O)[nH]c1=O | -2% | 1% | ? | 1 | ? | 30
Cc1c(Cl)cccc1NC(=O)c1oc2ccc(S(=O)(=O)N3CCC4(CC3)OCCO4)cc2c1C | · | · | 4.1µM* | 2 | 4.1µM* | ·
Cn1cc(C(=O)NC2CCCCCCC2)c2ccccc21 | · | · | · | 4 | · | ·
CCCC(Cn1cncn1)c1ccc(Cl)cc1Cl (stereo unspecified) | 15% | -20% | · | · | · | ·
O=c1[nH]c2ccccc2c(=O)n1-c1ccc(Cl)c(Cl)c1 | · | · | -14% | -11 | ? | ·
COc1cc(NS(=O)(=O)c2ccc3c(c2)oc(=O)n3C)cc(OC)c1OC | ? | ? | 9.2µM* | -2 | 13µM* | 72
C[C@H]1CN([C@@H](C)CO)C(=O)CCCn2nncc2CO[C@H]1CN(C)C(=O)Oc1ccc2ccccc2c1 | · | · | 9.2µM* | -8 | 16µM* | 24
CCOc1ccc(N(C(C)C(=O)Nc2cc(Cl)ccc2OC)S(C)(=O)=O)cc1 (stereo unspecified) | · | · | 0.52µM* | 2 | 0.58µM* | ·
COC(=O)C1=C(c2ccc(OCc3ccccc3)cc2)C[C@@H]2CC[C@H]1N2C(=O)NC1CCN(Cc2ccccc2)CC1 | · | · | 7.3µM* | 4 | 8.2µM* | -21
Cc1cccnc1-n1c(-c2ccco2)nc2ccccc2c1=O | 4% | 3% | ? | 1 | -28% | 21
O=C1Nc2ccccc2C2(CCN(CCc3ccc(C(F)(F)F)cc3)CC2)O1 | -4% | 6% | · | · | · | ·
CCC1CCCCN1C(=O)c1cn(C)c2ccccc12 (stereo unspecified) | · | · | · | -1 | · | ·
Clc1ccc(-c2csc3ncnc(Sc4nnnn4C4CC4)c23)cc1 | · | · | 3.2µM* | -2 | 5µM* | ·
CNC(=O)C1CCN(C(=O)c2cn(Cc3ccccc3)c3ccccc23)CC1 | · | · | · | -2 | · | ·
CC(C)OC(=O)C(O)(c1ccc(Cl)cc1)c1ccc(Cl)cc1 | -3% | -26% | · | · | · | ·
COc1ccc(CNCCc2c[nH]c3ccccc23)cc1 | · | · | · | -9 | · | ·
COC(=O)C1=C(c2ccc(OC)c(OC)c2)C[C@@H]2CC[C@H]1N2C(=O)NC1CC1 | · | · | -15% | 0 | ? | 1
C1CCN(C2CCCNC2)CC1 (stereo unspecified) | · | · | · | 6 | · | ·
Clc1ccc(CNCCc2ccc3c(c2)OCO3)cc1 | 2% | -19% | -21% | -16 | 26% | -84*
SMILES | VP16 counter | RORgamma inh | TDP1 cell noCPT | LDHA inh | TDP1 cell CPT | IL-1B inflam inh
CN(Cc1ccc(OC(F)F)cc1)C(=O)c1ccccc1Sc1ccccc1C#N | · | · | ? | -7 | ? | ?
CCCCc1nc2ccccc2c(=O)n1-c1cccc(OC)c1 | · | · | 18µM* | -7 | 16µM* | ·
CCn1c(O)c(N=Nc2ccc(S(=O)(=O)N3CCOCC3)cc2)c(=O)n(CC)c1=S | 0% | 11% | -1% | -7 | -13% | -84*
Cc1nc(-c2cccc(CN(C)C(=O)Oc3ccc([N+](=O)[O-])cc3)c2)no1 | · | · | 16µM* | -1 | ? | -7
S=C=Nc1cccc(C2(N3CCCCC3)CCCCC2)c1 | -4% | -11% | 16µM* | -2 | 21µM* | -54*
O=C(Nc1ccccc1[N+](=O)[O-])c1ccc(S(=O)(=O)N2CCCC2)cc1 | 6% | ? | -28% | -1 | -23% | ?
Cc1nc2cc(F)ccc2n1C1CCN(Cc2nnnn2CCc2ccccc2)CC1 | -18% | -15% | ? | -8 | 16µM* | ?
CCOc1ccc(-c2cc(C(=O)N3CCC4(CC3)OCCO4)c3ccccc3n2)cc1 | · | · | ? | -5 | 5.2µM* | 18
COc1cccc(-n2c(/C=C/c3ccc(O)c(O)c3)nc3ccccc3c2=O)c1 | -8% | -44% | ? | 19 | 18% | ?
COc1ccc(N2C(=O)CS(=O)C(c3ccccc3)C2=O)cc1 (stereo unspecified) | -1%[10 µM] | 1.3µM* | 21µM* | 0 | ? | 20
Cc1ccccc1NC(=NCCCN1CC1)Nc1ccccc1C | · | · | 5.2µM* | -9 | 2.1µM* | ?
CCCCCCCSc1cc(OC)c(CCNC)cc1OC | -29% | ? | 15µM* | -1 | ? | -79*
C[n+]1ccc(-c2ccccc2)c2ccccc21 | · | · | 2.6µM* | -15 | 2.3µM* | 53
c1ccc(CCNCc2ccc3[nH]ccc3c2)cc1 | · | · | · | 2 | · | ·
Fc1ccccc1CNCCc1c[nH]c2ccccc12 | 0% | 2% | ? | -7 | 16µM* | -29
O=C(N/N=C/c1ccccc1OC(=O)N1CCOCC1)c1cccs1 | 13µM* | 2.5µM* | 4.6µM* | -5 | 4.1µM* | 126
COc1ccccc1OCCCn1cc(C(=O)C2CC2)c2ccccc21 | 2% | 21% | ? | 1 | ? | 12
NCCc1ccc(OC(F)(F)F)cc1 | · | · | · | 1 | · | ·
[O-][Br+2]([O-])O | -13% | -4% | · | · | · | ·
COC(=O)C1=C(c2cc3ccccc3s2)C[C@@H]2CC[C@H]1N2C(=O)N1CCCC1 | · | · | · | 6 | 4.6µM* | 0
O=c1c2ccccc2nc(-c2cccs2)n1-c1ccccc1 | -8% | ? | 23µM* | -4 | ? | 9

Screening results (PubChem)
